Biological target: Ribosomal protein S6 kinase alpha-3 (Homo sapiens) (UniProt P51812)
Conditions: at 10 µM

Chain of Ribosomal protein S6 kinase alpha-3 (Homo sapiens) (P51812 whole entry): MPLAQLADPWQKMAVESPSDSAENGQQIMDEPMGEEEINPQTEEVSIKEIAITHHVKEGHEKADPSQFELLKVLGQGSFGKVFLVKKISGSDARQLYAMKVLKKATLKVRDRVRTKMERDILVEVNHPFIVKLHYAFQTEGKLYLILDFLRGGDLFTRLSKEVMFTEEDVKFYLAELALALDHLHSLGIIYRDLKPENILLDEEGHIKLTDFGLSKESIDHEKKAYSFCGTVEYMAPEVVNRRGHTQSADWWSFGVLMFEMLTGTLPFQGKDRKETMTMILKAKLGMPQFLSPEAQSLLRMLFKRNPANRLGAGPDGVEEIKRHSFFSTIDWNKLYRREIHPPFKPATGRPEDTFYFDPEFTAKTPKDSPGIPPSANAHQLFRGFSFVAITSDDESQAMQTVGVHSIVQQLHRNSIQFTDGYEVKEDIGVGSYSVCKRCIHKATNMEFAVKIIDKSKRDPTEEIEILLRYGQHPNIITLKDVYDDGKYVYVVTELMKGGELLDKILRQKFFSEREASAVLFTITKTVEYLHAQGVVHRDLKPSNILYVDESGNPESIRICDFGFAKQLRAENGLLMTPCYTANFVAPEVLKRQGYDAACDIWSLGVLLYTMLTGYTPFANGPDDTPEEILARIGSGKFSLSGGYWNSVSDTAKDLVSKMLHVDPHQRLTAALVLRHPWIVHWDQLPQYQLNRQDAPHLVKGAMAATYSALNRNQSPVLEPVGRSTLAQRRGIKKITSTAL

| Compound | residual activity [%] |
| --- | --- |
| N#Cc1c(NC(=O)c2cccc3ccccc23)sc2c1CCCC2 | 51 |
| Fc1ccc(-c2nc3n(c2-c2ccncc2)CCS3)cc1 | 52 |
| CCCCc1c(-c2ccc(O)cc2)[nH]c2nccnc12 | 29 |
| O=c1cc(N2CCOCC2)oc2c(-c3ccccc3)cccc12 | 55 |
| O=C(Nc1nc2ccccc2n1CCN1CCOCC1)c1cccc([N+](=O)[O-])c1 | 83 |
| O=C1Nc2ccccc2/C1=C\c1c(Cl)[nH]c2ccccc12 | 25 |
| O=C1C(Cl)=C(N2C(=O)CCC2=O)C(=O)c2ccccc21 | 75 |
| CCOC(=O)c1c(C)[nH]c(/C=C2\C(=O)Nc3ccccc32)c1C | 75 |
| NCCNc1ncc(C(N)=O)c(Nc2cccc(C(F)(F)F)c2)n1 | 35 |
| N#C/C(=C\c1ccc(O)c(O)c1)C(=O)NCc1ccccc1 | 45 |
| COc1cc2nccc(Oc3ccc(NC(=S)NC(=O)c4ccccc4C)cc3)c2cc1OC | 19 |
| Cn1sc(=O)n(Cc2ccccc2)c1=O | 65 |
| O=C(c1ccccc1)c1ccc(N2CCOCC2)cc1O | 38 |
| COc1ccc(-c2cnc3c(-c4ccsc4)cnn3c2)cc1 | 51 |
| NC(=O)c1cccc(-c2cc(Nc3ccc(OC(F)(F)F)cc3)ncn2)c1 | 40 |
| COc1cc2ncnc(Nc3cccc(Cl)c3)c2cc1OC | 59 |
| NC(=O)c1ccc(-c2nc(-c3ccc4c(c3)OCCO4)c(-c3ccccn3)[nH]2)cc1 | 53 |
| O=C(O)/C=C/c1cc(Br)c(Br)c(Br)c1Br | 43 |
| Nc1nccc(-c2c(-c3ccc(F)cc3)ncn2C2CCNCC2)n1 | 36 |
| CC(C)N(CCC(=O)c1ccc2ccccc2c1)Cc1ccccc1 | 52 |
| O=C1Cc2c([nH]c3ccc([N+](=O)[O-])cc23)-c2ccccc2N1 | 34 |

Biological target: Ribosomal protein S6 kinase alpha-2 (Homo sapiens) (UniProt Q15349)
Conditions: at 1 µM

Chain of Ribosomal protein S6 kinase alpha-2 (Homo sapiens) (Q15349 whole entry): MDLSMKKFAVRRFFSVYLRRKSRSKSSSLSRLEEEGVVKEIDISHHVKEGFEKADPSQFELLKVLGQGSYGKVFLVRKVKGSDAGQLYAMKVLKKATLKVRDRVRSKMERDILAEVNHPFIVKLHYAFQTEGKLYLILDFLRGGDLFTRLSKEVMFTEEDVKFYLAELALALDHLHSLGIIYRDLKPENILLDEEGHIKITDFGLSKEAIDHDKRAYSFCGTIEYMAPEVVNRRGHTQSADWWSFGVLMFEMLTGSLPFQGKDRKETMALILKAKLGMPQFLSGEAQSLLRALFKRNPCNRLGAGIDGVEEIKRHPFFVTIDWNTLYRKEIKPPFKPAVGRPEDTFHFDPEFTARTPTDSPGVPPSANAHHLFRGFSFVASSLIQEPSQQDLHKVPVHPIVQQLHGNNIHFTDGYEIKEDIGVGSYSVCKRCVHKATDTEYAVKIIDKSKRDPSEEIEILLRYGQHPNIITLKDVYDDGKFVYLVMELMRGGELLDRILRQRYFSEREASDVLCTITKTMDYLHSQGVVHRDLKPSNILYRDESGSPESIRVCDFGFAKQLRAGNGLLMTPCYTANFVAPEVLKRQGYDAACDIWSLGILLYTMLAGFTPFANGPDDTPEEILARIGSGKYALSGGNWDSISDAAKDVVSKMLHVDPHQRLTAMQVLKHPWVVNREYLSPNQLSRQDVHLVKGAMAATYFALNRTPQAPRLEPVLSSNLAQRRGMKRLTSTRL

| Compound | residual activity [%] |
| --- | --- |
| CCCCc1c(-c2ccc(O)cc2)[nH]c2nccnc12 | 68 |
| CCOC(=O)c1c(C)[nH]c(/C=C2\C(=O)Nc3ccccc32)c1C | 72 |
| NCCNc1ncc(C(N)=O)c(Nc2cccc(C(F)(F)F)c2)n1 | 82 |
| N#C/C(=C\c1ccc(O)c(O)c1)C(=O)NCc1ccccc1 | 122 |
| Cn1sc(=O)n(Cc2ccccc2)c1=O | 99 |
| O=C1Cc2c([nH]c3ccc(Br)cc23)-c2ccccc2N1 | 12 |
| CN([C@@H](Cc1ccc(OS(=O)(=O)c2cccc3cnccc23)cc1)C(=O)N1CCN(c2ccccc2)CC1)S(=O)(=O)c1cccc2cnccc12 | 99 |
| CCN1/C(=C/C(C)=O)Sc2ccc(OC)cc21 | 77 |
| COc1cc2ncnc(Nc3cccc(Cl)c3)c2cc1OC | 87 |
| Nc1nccc(-c2c(-c3ccc(F)cc3)ncn2C2CCNCC2)n1 | 83 |
| CC(C)(C)c1nc2c3ccc(F)cc3c3c(=O)[nH]ccc3c2[nH]1 | 25 |
| O=C1Cc2c([nH]c3ccc([N+](=O)[O-])cc23)-c2ccccc2N1 | 38 |
